Source: PubChem BioAssay
Myeloid diff MLP: induction of myeloid progenitor differentiation, primary screen, cell-based, flow cytometry, MLPCN library. ER-HoxA9 myeloid progenitors, lysozyme-GFP differentiation. calls only at 10 µM. hit rate 1% among 360,000;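 active = normalized GFP-positive differentiation at or above the plate's own cutoff, the solvent-only control mean plus 3 SD; inconclusive = no clear call, values can overlap the other calls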;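 note: cells exposed to compound for four days before flow analysis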
Granule exo inh: LAMP-1 surface exposure blockers, TALL-104 cells – cell-based, flow cytometry, MLPCN library, primary screen. hit rate 0.66% among 360,000. TALL-104 LAMP-1 surface exposure; cells stimulated with thapsigargin and PMA. inhibition, % at 10 µM. AID 651702, 2012;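 active = inhibition above about 55%, limit read from the data; inconclusive = no clear call, values can overlap the other calls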
ABCB6 inh 2: ABCB6 transporter inhibitors, primary screen, K562-ABCB6 cells, flow cytometry, MLPCN library; fluorescence ratio to DMSO, % at 10 µM; AID 602162, 2011; hit rate 0.19% among 360,000; K562-ABCB6 porphyrin accumulation, 1 h; hits give low values;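 active = fluorescence ratio to DMSO below 75%, the collection mean minus 3 SD; inconclusive = too few cells collected in the well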;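 note: signal is porphyrin accumulated inside mitochondria; lower ratio means ABCB6 inhibition with less porphyrin fluorescence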
Target sequence (Q9NP58 whole entry, looked up): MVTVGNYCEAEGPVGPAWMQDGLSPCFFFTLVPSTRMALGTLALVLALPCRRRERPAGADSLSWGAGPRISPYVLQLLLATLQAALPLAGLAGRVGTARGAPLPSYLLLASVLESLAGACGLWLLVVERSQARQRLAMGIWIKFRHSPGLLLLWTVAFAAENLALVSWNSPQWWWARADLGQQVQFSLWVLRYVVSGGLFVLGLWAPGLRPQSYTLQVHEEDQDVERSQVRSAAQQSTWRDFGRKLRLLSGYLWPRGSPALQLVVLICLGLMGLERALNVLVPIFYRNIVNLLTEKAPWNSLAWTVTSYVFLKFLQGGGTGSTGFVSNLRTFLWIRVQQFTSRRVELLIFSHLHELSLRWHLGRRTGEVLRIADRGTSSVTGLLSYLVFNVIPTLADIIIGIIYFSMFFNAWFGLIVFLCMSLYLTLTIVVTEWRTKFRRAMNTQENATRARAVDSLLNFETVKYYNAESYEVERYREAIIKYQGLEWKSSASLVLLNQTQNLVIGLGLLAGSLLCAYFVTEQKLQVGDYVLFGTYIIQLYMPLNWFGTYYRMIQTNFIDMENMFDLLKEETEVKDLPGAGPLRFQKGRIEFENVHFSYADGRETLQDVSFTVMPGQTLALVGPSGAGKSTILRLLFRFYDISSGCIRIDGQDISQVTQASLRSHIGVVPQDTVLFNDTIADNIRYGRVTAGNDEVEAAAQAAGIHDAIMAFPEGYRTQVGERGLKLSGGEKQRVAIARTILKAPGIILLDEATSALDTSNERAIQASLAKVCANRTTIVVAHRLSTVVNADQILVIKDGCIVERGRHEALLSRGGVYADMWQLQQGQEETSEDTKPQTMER
Myeloid diff CP1: inducers of myeloid progenitor differentiation, confirmation, cell-based, GFP/Mac1 flow cytometry, cherry pick 01. shares compounds with Myeloid diff MLP. ER-HoxA9 myeloid progenitors, GFP/Mac1 double-positive flow. calls only. hit rate 2% among 2,300. AID 651706, 2012;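 active = share of green or green-and-red cells above 9 and 9% in run 1 or 4 and 3% in run 2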
GFP autofluor: flagged as fluorescent in myeloid differentiation counter-screen; shares compounds with Myeloid diff MLP; ER-HoxA9 myeloid progenitors, no estrogen, GFP autofluorescence flow cytometry; vehicle wells 0%, positive control 100%; fluorescence response, % (no concentration beside the values); hit rate 7.4% among 2,300; AID 651707;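 active = over 5% cells positive for green fluorescent reporter, or over 2% positive for both it and APC stain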
Large screens that a line does not name were inactive (follow-up assays come after a bar, where shown). In the library only some 1.8% were active in any assay of this set; here they are far more common.

COc1ccc(N(C(C)C(=O)NCCSCc2cccc(Cl)c2)S(C)(=O)=O)cc1 (stereo unspecified)	none
COC(=O)c1ccc(N=Cc2c(C(F)(F)F)[nH]n(C)c2=O)cc1	none
COc1ccc2cnn(CCOc3cc(C)ccc3C(C)C)c(=O)c2c1OC	Myeloid diff MLP active | Myeloid diff CP1 inactive | GFP autofluor inactive
N#C/C(=C\Nc1ccc2cn[nH]c2c1)c1nc(-c2ccc(Cl)cc2)cs1	Myeloid diff MLP active | Myeloid diff CP1 active | GFP autofluor inactive
CC/C(=C1/C(=O)CC(C)(C)C(C(=O)OC)C1=O)N1CCCC1 (stereo unspecified)	none (no result: ABCB6 inh 2) | Myeloid diff CP1 inactive | GFP autofluor inactive
COc1cc(-c2ccc3cc(OC)c(OC)c(OC)c3c2)cc(OC)c1OC	none
Cc1ccc(C)c(OCc2nnc(N)s2)c1	none | Myeloid diff CP1 inactive | GFP autofluor inactive
CCOC(=O)C1CCN(C(=O)COc2ccc(Cl)cc2C)CC1	none
O=C1C(Cl)=C(Nc2ccccc2)C(=O)c2ccccc21	Myeloid diff MLP inconclusive
CSc1nc2sc3c(c2c(=O)[nH]1)CC(C)(C)OC3	none
CCCCCCC(O)(c1ccccc1)C(CN1CCOCC1)c1ccccc1 (stereo unspecified)	none
COCCNC(=O)C1(C)CCN(C(=O)c2ccc3sccc3c2)C1 (stereo unspecified)	none
CC1(C(=O)NS(=O)(=O)c2ccccc2)CCN1C(=O)CCc1ccccc1 (stereo unspecified)	none
Cc1ccc(S(=O)(=O)N2CC3C(=O)CC(c4ccccc4)N(S(=O)(=O)c4ccc(C)cc4)C3CC2c2cccc(Cl)c2)cc1 (stereo unspecified)	Myeloid diff MLP active (no result: ABCB6 inh 2) | Myeloid diff CP1 inactive | GFP autofluor inactive
CC1=CC(=C(C#N)c2nc3ccccc3s2)C=C(C)N1c1ccc(F)cc1	none
O=C(CN1CCCCC1)Nc1nnc(-c2ccc([N+](=O)[O-])cc2)s1	none | Myeloid diff CP1 inactive | GFP autofluor inactive
O=C(CSc1n[nH]c(-c2ccco2)n1)Nc1ccc(Br)cc1	none
COc1ccc(S(=O)(=O)N2CCN(Cc3cccc(OC)c3)CC2)cc1	none
C=CCc1cccc2cc(C(=O)NC(C)(C)C)c(=O)oc12	none
CCCCc1c(-c2ccccc2OC)ncn1C1CCCC1	none
Cc1cc(C)cc(N(CC(=O)NC2CCCC2)C(=O)CCC(=O)Nc2nc(C)cs2)c1	none
COc1ccc(C(CCNC(C)c2ccccc2)C(C)C)cc1 (stereo unspecified)	none
NC(=S)N/N=C/c1ccc(-c2cc(Cl)cc(Cl)c2)o1	none
O=S1(=O)N=C(N2CCN(Cc3ccccc3)CC2)c2ccccc21	Myeloid diff MLP active | Myeloid diff CP1 inactive | GFP autofluor inactive
C=CCN1C(=O)/C(=C2/Sc3ccc(OC)cc3N2C)SC1=Nc1cccc(O)c1	none | Myeloid diff CP1 inactive | GFP autofluor inactive
COCc1cc(C)n(CC(=O)Nc2ccccc2C(=O)OC)c(=O)c1C#N	none | Myeloid diff CP1 inactive | GFP autofluor inactive
COc1ccccc1NC(=O)CSc1nnc(-c2ccco2)n1Cc1ccco1	none | Myeloid diff CP1 inactive | GFP autofluor inactive
C=C(C)Cn1c(=O)c2c(nc3n2CCCN3CCc2ccccc2)n(C)c1=O	none
Cc1ccc(-n2nnnc2CNC(=O)c2ccc([N+](=O)[O-])o2)cc1C	Myeloid diff MLP active | Myeloid diff CP1 inactive | GFP autofluor inactive
Cc1ccccc1CN(c1ccc(C(=O)Nc2ccccc2C(=O)NCc2ccco2)cc1)S(C)(=O)=O	none | Myeloid diff CP1 inactive | GFP autofluor inactive
CCOC(=O)C1(C)CCCCN1C(=O)c1cccc(Cl)c1 (stereo unspecified)	none
CCOc1ccccc1N1CCN(C(=O)c2ccncc2)CC1	none (no result: Myeloid diff MLP)
CC1CC(C)CN(c2ncc3c(n2)CC(c2ccc(Cl)cc2)CC3=O)C1 (stereo unspecified)	none | Myeloid diff CP1 inactive | GFP autofluor inactive
CCCCc1cc(=O)oc2cc(C)cc(OC(C)C(=O)NCc3cccnc3)c12 (stereo unspecified)	none
CS(=O)(=O)Nc1ccccc1-c1ccc2nccn2c1	none
Cc1ccc(OCC(=O)NCCNC(=O)c2ccccn2)cc1	none
CN1/C(=C\C(=O)c2cccnc2)C(C)(C)c2ccccc21	none
CCOC(=O)C1CCN(Cc2cc(C(C)C)c(O)c(C(C)C)c2)CC1	Myeloid diff MLP active | Myeloid diff CP1 inactive | GFP autofluor inactive
NNC(=O)COc1ccc(-c2nccc(-c3ccc(F)cc3)n2)cc1	none | Myeloid diff CP1 inactive | GFP autofluor inactive
O=C(CSc1nnc(-c2ccc(F)cc2)o1)Nc1ccc(S(=O)(=O)N2CCCC2)cc1	none
OCC[C@@H]1NCc2cc(CO)cc(-c3ccccc3)c21	none
Oc1c(Cl)cc(Cl)c2cccnc12	none
CN1CCCC(OC(=O)c2ccc(S(=O)(=O)N(C)C)cc2)C1 (stereo unspecified)	none
CCN(c1cccc(C)c1)S(=O)(=O)c1cn(CC(=O)OC)c2ccc([N+](=O)[O-])cc12	none
COc1ccc(CCNC(=O)c2ccc3ccccc3n2)cc1	none
CCCN1C(=O)/C(=C\C=C2/Sc3ccccc3N2CCO)SC1=S	Myeloid diff MLP active | Myeloid diff CP1 inactive | GFP autofluor 6.5
Cc1ccc(C(=O)OCCc2c(C)[nH]n(-c3ccccc3)c2=O)cc1	none | Myeloid diff CP1 inactive | GFP autofluor inactive
CCn1c(SCC(=O)N2CCN(c3ccc(F)cc3)CC2)nc2ccccc2c1=O	none | Myeloid diff CP1 inactive | GFP autofluor inactive
CCS(=O)(=O)c1ccc2c(c1)N(S(C)(=O)=O)CC(C(=O)NC1CC1)O2 (stereo unspecified)	Myeloid diff MLP active | Myeloid diff CP1 inactive | GFP autofluor inactive
COC(=O)CSc1nnc(-c2ccc(S(=O)(=O)N3CCCCC3)cc2)o1	Myeloid diff MLP active | Myeloid diff CP1 inactive | GFP autofluor inactive
O=C(COC(=O)[C@@H]1CCCN1C(=O)c1cccs1)Nc1cccc([N+](=O)[O-])c1	none
CCN(CC)CCCn1c(SCC(=O)Nc2cccc(F)c2)nnc1-c1ccoc1C	none
S=C(NC1CC1)NC1CCCc2ccccc21 (stereo unspecified)	none | Myeloid diff CP1 inactive | GFP autofluor inactive
CCCSc1nc(C)c2cc(C)cc(C)c2n1	Myeloid diff MLP active | Myeloid diff CP1 inactive | GFP autofluor inactive
CCCCCCCCN1C(=O)[C@H](CC(=O)NCCCOCCCC)C[C@@]2(C(=O)OC)CCCCC=C12	none
O=C(OCC(=O)N1CCCCC1)c1cc(=O)[nH]c2ccccc12	none
Cc1ccc2c(nc3s/c(=C\c4ccc(-c5ccccc5C(=O)O)o4)c(=O)n32)c1C	none | Myeloid diff CP1 inactive | GFP autofluor 12.7
COc1ccc(OC)c(NC(=O)Nc2c(O)ccc3ccccc23)c1	none
CCOC(=O)C1CCN(C(=O)COc2ccc(Cl)cc2Cl)CC1	none | Myeloid diff CP1 inactive | GFP autofluor inactive
O=c1[nH]nc(Br)c(=O)n1C(c1ccccc1)c1ccccc1	none
CS(=O)(=O)c1ccc(Cl)c(NC(=O)c2ccc(-n3cncn3)c([N+](=O)[O-])c2)c1	none
CC(NC(=O)c1ccc(C#N)cc1)C1CC2CCC1C2 (stereo unspecified)	none
